The panel holds about 83,000 compounds, 20% with a hit somewhere; the sample as a whole holds those more often.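 Plates (96-well) were seeded with cells, treated with compound at one concentration, and incubated for 48 hours before percent growth was determined.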 Values without a mark were called inactive. Calls of active or inactive are those of the source. The calls were made as follows: active = growth percent below 10; inactive = the rest.
What was measured:
Assay in all cases: NCI-60 one-dose screen, 48 h (100 = growth as untreated, 0 = no growth, -100 = all killed)
Settings in all cases: 10 µM unless noted
HCT-15 colon = system: HCT-15 colon
HT29 colon = system: HT29 colon
SNB-75 CNS = system: SNB-75 CNS
SNB-19 CNS = system: SNB-19 CNS
U251 CNS = system: U251 CNS
PC-3 prostate = system: PC-3 prostate
SK-MEL-5 melanoma = system: SK-MEL-5 melanoma
UACC-62 melanoma = system: UACC-62 melanoma
LOX IMVI melanoma = system: LOX IMVI melanoma
SK-MEL-28 melanoma = system: SK-MEL-28 melanoma
SK-MEL-2 melanoma = system: SK-MEL-2 melanoma
EKVX NSCLC = system: EKVX NSCLC
SN12C renal = system: SN12C renal
UO-31 renal = system: UO-31 renal
TK-10 renal = system: TK-10 renal
ACHN renal = system: ACHN renal
CAKI-1 renal = system: CAKI-1 renal
A498 renal = system: A498 renal
CCRF-CEM leukemia = system: CCRF-CEM leukemia
MOLT-4 leukemia = system: MOLT-4 leukemia

| Compound | growth (HCT-15 colon) | growth (HT29 colon) | growth (SNB-75 CNS) | growth (SNB-19 CNS) | growth (U251 CNS) | growth (PC-3 prostate) | growth (SK-MEL-5 melanoma) | growth (UACC-62 melanoma) | growth (LOX IMVI melanoma) | growth (SK-MEL-28 melanoma) | growth (SK-MEL-2 melanoma) | growth (EKVX NSCLC) | growth (SN12C renal) | growth (UO-31 renal) | growth (TK-10 renal) | growth (ACHN renal) | growth (CAKI-1 renal) | growth (A498 renal) | growth (CCRF-CEM leukemia) | growth (MOLT-4 leukemia) |
| --- | --- | --- | --- | --- | --- | --- | --- | --- | --- | --- | --- | --- | --- | --- | --- | --- | --- | --- | --- | --- |
| COc1ccccc1NC(=O)n1c(=O)cc(C)c2ccc(O)cc21 | 104% | 106% | 101% | 106% | 106% | 99.9% | 98.3% | 100% | 105% | 113% | 101% | 100% | 101% | 88.6% | 111% | 110% | 99.6% | 113% | 107% | 103% |
| COC(CCP(=O)(c1ccccc1)c1ccccc1)(C(=O)c1ccccc1)c1ccccc1 (stereo not given) | 52.6% | 57.5% | 84.9% | 71.6% | 71.3% | -46.2% (active) | 34.3% | 53.8% | 64.6% | 89.1% | 34.7% | 59.2% | 96.7% | 33.4% | 81.1% | 71.5% | 87.1% | 83.4% | 35.4% | 18.3% |
| CC(C)(C)CC(C)(C)Nc1c(-c2c(O)c3ccccc3oc2=O)nc2sccn12 | 100% | 97% | 108% | 97% | 97.7% | 92.6% | 96.9% | 90.7% | 99.7% | 102% | 96.8% | 105% | 93.5% | 83.6% | 90.5% | 99.8% | 92.8% | 118% | 92.2% | 101% |
| COC(=O)c1ccc(-n2cc(CCCOS(=O)(=O)c3ccc(F)cc3)nn2)cc1 | 98.1% | 101% | 94.5% | 93.9% | 96.7% | 93.4% | 103% | 92.5% | 98.4% | 101% | 101% | 101% | 100% | 88.2% | 102% | 101% | 90.6% | 84.4% | 96.8% | 95.7% |
| C=CC(=O)NCc1cccc(Nc2ncc(Br)c(NCCCNC(=O)C3CCC3)n2)c1 | 0.948% (active) | -18.2% (active) | -70.4% (active) | 3.56% (active) | -2.33% (active) | 7.62% (active) | -39.8% (active) | -41.6% (active) | -41.1% (active) | -15.7% (active) | -50% (active) | -27.1% (active) | 1.99% (active) | -9.45% (active) | -17.4% (active) | 7.42% (active) | -25.3% (active) | -59.5% (active) | 1.57% (active) | -5.38% (active) |
| O=C1CCc2c(sc3[nH]c(=S)n(-c4cc(C(F)(F)F)cc(C(F)(F)F)c4)c(=O)c23)C1 | -42.9% (active) | 0.73% (active) | -8.04% (active) | 15.1% | -22.4% (active) | -38.4% (active) | -88.9% (active) | -12.9% (active) | 1.59% (active) | -16.8% (active) | -31.3% (active) | -8.72% (active) | 8.54% (active) | -57.5% (active) | 2.81% (active) | 3.08% (active) | 0.877% (active) | -18.2% (active) | 1.71% (active) | 11% |
| COc1ccc(N/N=C/c2ccc3c(c2)Sc2ccccc2N3C)cc1 | 84.5% | 98.6% | 73.5% | 81.1% | 63.9% | 44.4% | 77% | 10.8% | 28.1% | 100% | 98% | 65.9% | 79.3% | 42.1% | 114% | 51.6% | 26.2% | 17.5% | 73.6% | 38.8% |
| Cc1ccc(OCCOCCOCCOCCOc2ccc(C)n(O)c2=S)c(=S)n1O | 28.5% | 23.9% | 33.1% | 15.3% | 9.43% (active) | 32.7% | -15.8% (active) | -0.19% (active) | 4.26% (active) | 31% | 12.1% | 17.3% | 13.1% | -1.11% (active) | 33.3% | 12.7% | 8.11% (active) | 29.6% | 1.1% (active) | 6.72% (active) |
| Cc1ccc(Nc2cc(N)nc(N)n2)cc1 | 104% | 103% | 84.2% | 110% | 109% | 98% | 98.2% | 97.2% | 97.9% | 105% | 112% | 95.7% | 110% | 87.7% | 108% | 102% | 87.1% | 105% | 107% | 91.3% |

Reference: PubChem BioAssay (NCI)
